From PubChem BioAssay (NCI)
About 79,000 compounds went through this panel and 15% of them were active in at least one assay; those are over-represented in the sample as a whole. Cut-off read from the data, not from the text of the source: active = growth inhibition above about 70%; inactive = the rest.

Legend:
[1] = NCI Yeast Anticancer Drug Screen. Data for the rad50 strain (AID 155);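 note: 0% = growth of vehicle-only cultures of the same strain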; details: S. cerevisiae rad50 strain growth inhibition; at 50.0 µM; stronger effect = higher value
In short: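 Inhibition values express reduced yeast growth in compound-treated cultures relative to vehicle-treated controls.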

[2] = NCI Yeast Anticancer Drug Screen. Data for the mec2-1 strain (AID 157); details: S. cerevisiae mec2-1 strain, at 50.0 µM, stronger effect = higher value
In short: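 Growth inhibition is read against vehicle-treated controls after compound exposure of the mec2-1 yeast strain, which is defective in DNA damage repair or cell cycle control.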

[3] = NCI Yeast Anticancer Drug Screen. Data for the sgs1 mgt1 strain (AID 161);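 note: 0% = growth of cultures given vehicle only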; details: S. cerevisiae sgs1 mgt1 strain, at 50.0 µM, stronger effect = higher value
In short: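 Compounds are added to genetically altered yeast, and growth is compared with cultures given vehicle alone to give percent inhibition.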

[4] = NCI Yeast Anticancer Drug Screen. Data for the cln2 rad14 strain (AID 165);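 note: 0% = growth equal to vehicle treated cultures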; details: S. cerevisiae cln2 rad14 strain, at 50.0 µM, stronger effect = higher value
In short: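 Growth inhibition, relative to vehicle-treated controls, is the read-out. The test organism is a yeast strain with defined genetic alterations, cln2 rad14.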

[5] = NCI Yeast Anticancer Drug Screen. Data for the bub3 strain (AID 167); details: S. cerevisiae bub3 mutant strain, at 50.0 µM, stronger effect = higher value
In short: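 Steps: expose the mutant yeast strain to compound; grow alongside vehicle-treated cultures; measure growth; express inhibition against the vehicle cultures.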

[6] = NCI Yeast Anticancer Drug Screen. Data for the mlh1 rad18 strain (AID 175); details: S. cerevisiae mlh1 rad18 strain growth inhibition; at 50.0 µM; stronger effect = higher value
In short: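 Cells of a genetically altered yeast strain, deficient in DNA damage repair, were treated with compound. Their growth was then compared with that of vehicle-treated cultures to give inhibition.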

Measured: growth inhibition

CN1CCC(C)(c2ccccc2)C(=O)C1 (stereo unspecified)
inactive: [1] 2% | [2] 3.85% | [3] 11% | [4] -28.6% | [5] -10.3% | [6] 12.7%

O=C(O)c1cccc2c1cc(Br)c1ccccc12
inactive: [1] 22.6% | [2] 23.2% | [3] 32% | [4] -42.5% | [5] 15.8% | [6] 24.7%

Cc1ccc(S(=O)c2cccs2)cc1 (stereo unspecified)
inactive: [1] 2.15% | [2] -28.1% | [3] -49% | [4] -38.9% | [5] -18% | [6] -28.8%

O=C(O)c1ccc(S(=O)(=O)c2ccccc2[N+](=O)[O-])cc1
inactive: [1] -12.9% | [2] -10.3% | [3] -35.8% | [4] -19% | [5] -12.1% | [6] -38.6%

CCCC(SCC(=O)O)SCC(=O)O
inactive: [1] 14.4% | [2] -6.05% | [3] -6.85% | [4] -41.8% | [5] -4.75% | [6] -17%

COC(=O)c1ccccc1NC(=O)Nc1ccc(F)c([N+](=O)[O-])c1
inactive: [1] 3.75% | [2] 22.9% | [3] 3.15% | [4] 0.85% | [5] 11.6% | [6] -10.9%

O=C(O)C(C(=O)O)C1CCCCCC1
inactive: [1] -34.4% | [2] -6.6% | [3] -17.9% | [4] -29.9% | [5] -1.9% | [6] 14.2%

C/C(CC(=O)Nc1ccc(Cl)c(Cl)c1)=N/NC(=O)C[N+](C)(C)C
inactive: [1] -9.25% | [2] -14.7% | [3] -6.3% | [4] 26.6% | [5] -14.8% | [6] -6.1%

c1ccc2c(CN3CCN(Cc4c[nH]c5ccccc45)CC3)c[nH]c2c1
inactive: [1] 17.1% | [2] -8.75% | [3] -14.5% | [4] -13.8% | [5] -2.8% | [6] -21.9%

[O-][N+](=Nc1ccccc1)c1ccccc1
inactive: [1] 1.2% | [2] 1.35% | [3] 35.9% | [4] -0.9% | [5] 3.75% | [6] 24%

CC1OC(c2c(Cl)cccc2[N+](=O)[O-])OC1C (stereo unspecified)
inactive: [1] 3.5% | [2] -9.2% | [3] 5.6% | [4] 0.5% | [5] -7.6% | [6] 20%

C[N+](C)(C)CC(=O)N/N=C(/CC(=O)CC(C1=C(O)c2ccccc2OC1)c1ccccc1)C(=O)Nc1cccc(Cl)c1 (stereo unspecified)
inactive: [1] 58% | [2] 39.5% | [3] 27.7% | [4] 34.4% | [5] 28.4% | [6] 5.5%

O=C1CSC(c2ccccc2)N1O (stereo unspecified)
inactive: [1] -11.4% | [2] -5% | [3] -22% | [4] -51.5% | [5] -7.5% | [6] -7.7%

O=C(O)c1ccc(O)c(C(=O)O)c1
inactive: [1] 12% | [2] 11% | [3] 20.6% | [4] -14.7% | [5] -6.15% | [6] 16.8%

O=S1(=O)C=Cc2ccccc2CC1
inactive: [1] -4.15% | [2] -12.2% | [3] -22.4% | [4] -10.8% | [5] 0.9% | [6] -27.8%

CCCCOC(=O)N1CCCCC1
inactive: [1] -9.75% | [2] -8.15% | [3] -17.3% | [4] -5.9% | [5] -14.3% | [6] -5.75%

O=C(CC(=O)n1nc(-c2ccccc2)c(N=Nc2ccc([N+](=O)[O-])cc2)c1-c1ccccc1)Nc1ccc(Cl)cc1
inactive: [1] 35.6% | [2] 3.1% | [3] 52% | [4] 17.4% | [5] 53% | [6] 23.9%

COC(=O)c1nnn(-c2ccc(C)c(C)c2)c1C(=O)c1ccccc1
inactive: [1] -2.7% | [2] -2.5% | [3] -15.2% | [4] 16.5% | [5] -8.25% | [6] 29.1%

Clc1ccccc1C=NC1CCCCC1
inactive: [1] -5.1% | [2] -12.2% | [3] -0.3% | [4] -1.15% | [5] -5.85% | [6] -3.1%

CC(C)=CCN1c2ccccc2NC(=O)CC1C (stereo unspecified)
inactive: [1] -24.1% | [2] -66.7% | [3] -6.55% | [4] 4.5% | [5] -10.9% | [6] -14.9%

CC(O)/C=C/C(CCC(C)CO)C(C)C (stereo unspecified)
inactive: [1] -17% | [2] -27.6% | [3] -26% | [4] -10.2% | [5] -25.9% | [6] -16%
